From PubChem
Shown is part of a subset that was picked to be rich in hits.
Tgondii IFNg = T. gondii growth inhibition under IFN-gamma; 3.8% of 69,000 active; activity change, negative = inhibition, % (test concentration not listed); AID 1259416; Toxoplasma gondii growth in IFN-gamma-treated host cells; stronger effect = lower value; in the data active = activity change below about -70%, passing the limit was not always enough;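 also: host cells are HeLa cells infected with Toxoplasma gondii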
Active calls of the source: *; i = inactive.

SMILES | Tgondii IFNg
Cc1cccc(-n2ncc3c(NCCCn4ccnc4)ncnc32)c1 | 58.2
CC(C)CN(Cc1cccc(Cl)c1)C(=O)[C@@H]1C[C@@H](O)CN1 | -6.5
COC(=O)CN1CCN(Cc2nc(-c3sccc3C)oc2C)CC1=O | 3.3
CCN1c2cc(C)ccc2-n2cccc2C12CCN(C(=O)Nc1ccc(OC)cc1OC)CC2 | -72.5*
CO[C@@H]1CN(C)C(=O)c2ccc(NC(=O)Nc3cc(F)ccc3F)cc2OC[C@H](C)N(C(=O)c2ccccn2)C[C@@H]1C | 2.5
CSc1ncc2c(n1)-c1c(SC)sc(C(=O)Nc3ccc(Cl)cc3)c1CC2 | -84.9*
CCn1c(C)cc(C)c(C(=O)N2CCOC(c3ccc(Cl)cc3)C2)c1=O (centres undefined) | 6.0
COc1ccccc1CNc1nc(-c2nnc(-c3cccc(Cl)c3)o2)nc2ccccc12 | -62.4
COc1cc(-c2nccn2CCN2CCN(C)CC2)cc2c1OCO2 | 2.2
CCN1c2cc(C)ccc2-n2cccc2C12CCN(C(=O)Nc1ccc(Cl)cc1)CC2 | 252.3
COC(=O)c1sccc1NC(=O)c1nc(-c2ccc(C)cc2)n2c1CCCCC2 | -97.0*
CC(C)(C)n1nc(-c2ccc(Cl)cc2)c2c(N)ncnc21 | -90.4*
COc1ccc(CNC(=O)c2nnn(Cc3nc(-c4ccc(C)cc4)oc3C)c2C)c(OC)c1 | -98.5*
CCCCNCC1COc2ccccc2O1 (centres undefined) | 6.7
COc1cccc(S(=O)(=O)N2CCC(c3nc(C(=O)N(C)C)c(C)o3)CC2)c1 | 9.4
CCCNC(=O)N(C)C[C@@H]1Oc2cc(C#C[C@@H](C)O)ccc2S(=O)(=O)N([C@@H](C)CO)C[C@@H]1C | -54.9
CN(Cc1ncc[nH]1)C(=O)COc1ccc2c(c1)OCO2 | -4.9
c1cnc(-c2cc(NC3CCNCC3)nc3[nH]ccc23)cn1 | -18.9
Cc1ccc(-c2nc(Cn3nnc(C(=O)NCCCc4ccccc4)c3C)c(C)o2)cc1 | -52.9
CN(C)c1ccc(CNC(=O)c2nc(Nc3ccc(F)cc3)c3ccccc3n2)cc1 | 14.4
CN(C)S(=O)(=O)c1ccc2c(c1)cc(C(=O)NCCCN1CCCC1)n2Cc1ccncc1 | 102.7
Cn1c(Cc2ccccc2)nnc1SCc1c(F)cccc1Cl | 8.6
CCCCCCSc1nsc(NC(C)=O)n1 | 55.4
C[C@H](CO)N1C[C@H](C)[C@H](CN(C)C(=O)C2CCCCC2)OCCCC[C@H](C)Oc2ccc(NS(=O)(=O)c3ccccc3)cc2C1=O | -102.2*
CCOc1ccccc1NS(=O)(=O)c1cccs1 | 2.9
SMILES | Tgondii IFNg
CCS(=O)(=O)N1CCC2(CC1)CC(COCC1CC1)N(C(C)C)C2 (centres undefined) | -2.8
Cn1cncc1[C@@H]1C[C@H](NC(=O)c2ccccc2)C[C@H](C2CCCCC2)O1 | -13.5
O=C(NCc1nc(C2CCCCC2)no1)c1cccc(-n2cnnc2)c1 | -3.9
C=CCN(Cc1cccc(OCC)c1)C(=O)C1CCOCC1 | -2.3
C=CCc1cc(-c2nccn2C(C)Cn2cncn2)ccc1O (centres undefined) | 8.0
C[C@H](CO)N1C[C@H](C)[C@H](CN(C)S(=O)(=O)c2cccc(F)c2)Oc2ncc(C#CC3(O)CCCC3)cc2C1=O | 60.4
COc1cc2c(cc1C1CC(=O)Nc3c1c(C(C)C)nn3C)CCC2 (centres undefined) | 0.6
COc1ccc(CNC(=O)Cn2ncc3c(N4CCCCC4)ncnc32)cc1 | -101.9*
CCOCc1cc(-c2nccn2-c2cccnc2)ccc1OC | -3.1
COc1cccc(-c2nc3c(s2)CN(S(=O)(=O)c2ccc(Cl)cc2)CC3)c1 | -57.5
c1cc(-c2ccc(CN3CCCCC3CN3CCOCC3)o2)[nH]n1 (centres undefined) | -14.5
CCOc1ccc(C2c3[nH]c4ccccc4c3CCN2C(=O)c2cc(OC)c(OC)c(OC)c2)cc1 (centres undefined) | 247.3
CCCN1C(=O)CCc2cc(NS(=O)(=O)c3ccc(Cl)c(Cl)c3)ccc21 | -52.1
Cc1ccc(C(=O)NC(=S)NCCCN2CCOCC2)cc1 | -1.6
C=CCN1CCN(C)C2(CCN(S(=O)(=O)C3CC3)CC2)C1=O | 4.3
Cc1ccc(NC(=O)C(CC(C)C)NC(=O)OCc2ccccc2)cc1C (centres undefined) | -10.7
c1cnc(N2CC3(CCNCC3)CC2COCC2CC2)nc1 (centres undefined) | -67.7
CCC1(O)CC2CN(CCc3c([nH]c4ccccc34)C(C(=O)OC)(c3cc4c(cc3OC)N(C)C3C(O)(C(=O)OC)C(C(=O)OC)C5(CC)C=CCN6CCC43C65)C2)C1 (centres undefined) | -86.3*
Cc1ccc2[nH]c(=S)n(-c3ccc(S(=O)(=O)N4CCCCC4)cc3)c(=O)c2c1 | -2.5
Cc1nc(C)c(C(=O)N2C[C@H]3OC(=O)N(CCc4ccccn4)[C@H]3C2)s1 | 7.2
Fc1ccccc1NC(=S)Nc1ccc2c(c1)oc1ccccc12 | 116.5
CCn1cc(CC(=O)NCc2nc(-c3ccccc3Cl)no2)c2ccccc21 | 150.7
O=C(c1ccccc1F)N1CCCc2cc(C(O)CN3CCCCC3)ccc21 (centres undefined) | -8.6
CCOc1ccc(C2c3[nH]c4ccccc4c3CCN2C(=O)c2ccc(OC)c(OC)c2)cc1 (centres undefined) | i
Nc1nc(=S)c2ncn([C@@H]3O[C@H](CO)[C@@H](O)[C@H]3O)c2[nH]1 | -77.5*
